# Measured values reported in PubChem BioAssay (NCI).
# Compounds without any hit were thinned out: in the full panel of roughly 83,000, 20% have a hit.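 Cell lines were cultured in 96-well plates, exposed to a single compound concentration, and assessed for percent growth 48 hours later.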 Activity calls are given as the source filed them.
# System: SK-MEL-28 melanoma
# Assay: NCI-60 one-dose screen, 48 h (100 = growth as untreated, 0 = no growth, -100 = all killed)
# Details: 10 µM unless noted
# Procedure: Growth inhibition of the SK-MEL-28 human tumor cell line is measured as a screen for anti-cancer activity. Cells are grown in 96 well plates and exposed to the test compound for 48 hours. Compounds are tested at a single concentration, which is 10^-5 M for most compounds. The reported endpoint is percent growth (GI% or GIPRCNT), where numbers from 0 - 100% represent growth inhibition, and numbers from -100% - 0 represent cell death. For example, a value of 40 represents 60% growth inhibition. A value of 0 means no net growth occurred over the course of the experiment. A value of -40 indicates 40% of cells at the beginning of the experiment died by the end of the experiment. A value of -100 means all cells are dead at the end of the experiment.
# NCI-60 Human Tumor Cell Lines Screen was performed using the standard one-dose NCI protocol, which is described in more detail at https://dtp.cancer.gov/discovery_development/nci-60/default.htm.
# Compounds with GIPRCNT values below 10 were considered active. Activity score was based on GIPRCNT using the following formula: […]
# Score is 0 for GIPRCNT values of 100 or above, 50 for GIPRCNT values of 0, and 100 for GIPRCNT values of -100.
row,Structure (SMILES),growth
1,CCNCCOc1ccc(/C(=C(/CC)c2ccc(Cl)cc2)c2ccc(OCCCN(C)C)cc2)cc1,-94.3% (active)
2,CCOP(=O)(OCC)OC[C@]12CC[C@@H](C)[C@H](C)C1C1=CC[C@@H]3[C@@]4(C)CCCNC(C)(C)[C@@H]4CC[C@@]3(C)[C@]1(C)CC2 (stereo not given in full),-2.47% (active)
3,COc1ccc(C2C(C#N)=C(/N=C/c3ccc(Cl)cc3)Oc3c2sc2c(C)cccc32)cc1 (stereo not given),61.8% (inactive)
4,CC(C)(C)Nc1nc2c(OCCc3ccccc3)cccn2c1-c1cccc(Oc2ccccc2)c1,34% (inactive)
5,Fc1ccc2nc(-c3cnn4cccnc34)sc2c1,117% (inactive)
6,CN(C)CC(=O)Nc1nc(-c2cccc(NS(=O)(=O)c3cccc4c(N(C)C)cccc34)c2)cs1,104% (inactive)
7,O=c1nc(Nc2ccc([N+](=O)[O-])cc2O)sc2ccccc12,50.8% (inactive)
8,Cc1[nH]c(C(=O)Nc2ccc(C(=O)NCC3CCNCC3)cc2OC(C)C)c(Cl)c1Cl,83.9% (inactive)
9,CNc1sc(S(=O)(=O)NC)nc1S(=O)(=O)c1ccc(C)cc1,102% (inactive)
10,CN1CCN(Cc2ccc(NC(=O)c3cncc(C#Cc4cnc5ccc(NCCO)nn45)c3)cc2C(F)(F)F)CC1,-24.4% (active)
11,COc1cc(C(=O)c2cc(C(C)=O)c3cccc(C)n23)cc(OC)c1OC,61.8% (inactive)
12,FC(F)(F)c1cc(Br)cc(-c2cc(-c3ccc4c(c3)OCCO4)[nH]n2)c1,68.3% (inactive)
13,O=C(CSc1nc2ccccc2c(=O)n1CCc1ccccc1)Nc1ccc(S(=O)(=O)Nc2ccc(Cl)nn2)cc1,108% (inactive)
14,N#CC1=C2NCCCNc3oc(nc3C#N)Cc3ccccc3CC(=N1)O2,102% (inactive)
15,O=C(CSc1nnc(-c2cccs2)n1-c1ccccc1)Nc1ccccc1F,81.1% (inactive)
16,c1ccc(-c2cn3c(-c4c[nH]c5ccccc45)csc3n2)cc1,71.9% (inactive)
17,C=CCSC1=NC2C(N(CC)C(=O)N2CC)N1/N=C/C=C/c1ccccc1OC (stereo not given),84.3% (inactive)
18,Cc1ccc(OCc2occc2C(=O)N2CCOCC2)cc1,110% (inactive)
19,CS(=O)(=O)c1nccc(-c2c(-c3cccc(OCc4ccc(Cl)c(C(F)(F)F)c4)c3)nc3sccn23)n1,50.5% (inactive)
20,COC(=O)CCCNCCCn1ccc2cc(NCc3cccc(-c4ccccc4)c3C)ccc21,75.9% (inactive)

row,Structure (SMILES),growth
1,O=C(N/N=C\c1ccc(F)cc1)c1ccc2nc(-c3ccc(Br)cc3)[nH]c2c1,10.8% (inactive)
2,CCCN1C=C/C(=C\C(=O)n2ccc3ccccc32)c2ccccc21,90.6% (inactive)
3,Cn1cc(-c2nn3cc(-c4ccncc4)nc3s2)c2cc(F)ccc21,105% (inactive)
4,O=C(Nc1ccc(Cl)c(C(F)(F)F)c1)Nc1ccc2c(ccn2C(=O)c2cccc(F)c2)c1,46.6% (inactive)
5,O=S(=O)(Oc1ccc(-c2cn3ccoc3n2)cc1)c1cccc(C(F)(F)F)c1,106% (inactive)
6,CCCCCC[n+]1ccc(SCC(=O)n2ccc3ccccc32)c2ccccc21,106% (inactive)
7,COc1ccc(/C=N/NC(=O)c2c(N)nn(C)c2Nc2ccccc2)cc1,57.5% (inactive)
8,CC(=O)N1N=C(c2cc3ccccc3oc2=O)CC1c1cn(-c2ccccc2)nc1-c1ccc(C)cc1 (stereo not given),106% (inactive)
9,NS(=O)(=O)c1cccc(Nc2nc(SCC(=O)c3ccc(Cl)cc3)nc3c2CCC3)c1,104% (inactive)
10,CN(C)c1ccc(-c2cc(-c3c[nH]c4ccccc34)nc(N)c2C#N)cc1,59.8% (inactive)
11,COc1cc(C(=O)c2cc(C(C)=O)c3c(C)cccn23)cc(OC)c1OC,103% (inactive)
12,CCN(CC)c1ccc(/C=N/NC(=O)c2ccc(NS(C)(=O)=O)cc2)cc1,23.8% (inactive)
13,COc1ccc(Cn2cc(C#N)c(N)c2C(C)=O)cc1,109% (inactive)
14,CC(C)C(/C=C/c1[nH]ncc1-c1cc(Cl)ccc1O)N1CCOCC1 (stereo not given),98.9% (inactive)
15,CCc1cc(O)ccc1Nc1cc(-c2ccc(-n3cccn3)cc2)[nH]n1,80.8% (inactive)
16,O=C(CSc1nnc(-c2ccc(Cl)cc2)n1-c1ccccc1)Nc1ccccc1Cl,99.2% (inactive)
17,Brc1cccc(-c2cc(-c3ccc4c(c3)OC=CO4)[nH]n2)c1,50% (inactive)
18,O=C(/C=C/c1cccc(C(F)(F)F)c1)Nc1cccc(C(F)(F)F)c1,65.4% (inactive)
19,CC1=C(SCC(=O)OCCCCCC(C)C)C(=O)c2ccccc2C1=O,110% (inactive)
20,COc1ccc2c(c1)C=CC1(O2)Oc2ccc(OC)cc2C=C1C (stereo not given),54.2% (inactive)
